# Bioassay records as filed in PubChem.
# Hits are enriched below; roughly 9% of the tested compounds scored in any of these assays.
# PLK1 PBD block – qHTS for Inhibitors of PLK1-PDB (polo-like kinase 1 - polo-box domain): Primary Screen; 360,000 tested, 2.8% active; Potency, µM, for the others: max response, negative = inhibition, most hits filed as inhibitors; Plk1 PBD binding of FITC phosphopeptide, fluorescence polarization; AID 720504, 2013; also: series mostly up to about 57 µM; % is scaled to controls: 0 for no effect and ±100 for the full control effect; nearly all actives have a fitted effect of over 65% in size
# JMJD2A Tudor inh – qHTS Assay for Inhibitors of JMJD2A-Tudor Domain. Lysine-specific demethylase 4A (Homo sapiens), O75164. AlphaScreen JMJD2A-Tudor / H3K4me3 peptide binding. Potency, µM (titrated, usually from 114 µM), without a hit: at the top dose activity change, negative = inhibition, usual class: inhibitors. 390,000 tested, 4.4% active. AID 504339, 2011; also: % is scaled to controls: 0 for no effect and ±100 for the full control effect; nearly all actives have a fitted effect of over 50% in size
# G9a block – qHTS Assay for Inhibitors of Histone Lysine Methyltransferase G9a; G9a H3K9 monomethylation, AlphaScreen, 2 h; Potency, µM (series often up to 102 µM), for inactives: at the top dose activity, negative = inhibition, actives largely listed as inhibitors; Histone-lysine N-methyltransferase EHMT2 (Homo sapiens), Q96KQ7; 350,000 tested, 8.8% active; also: % is scaled to controls: 0 for no effect and ±100 for the full control effect; nearly all actives have a fitted effect of over 75% in size
# Target sequence (Q96KQ7 913-1193 limits assumed): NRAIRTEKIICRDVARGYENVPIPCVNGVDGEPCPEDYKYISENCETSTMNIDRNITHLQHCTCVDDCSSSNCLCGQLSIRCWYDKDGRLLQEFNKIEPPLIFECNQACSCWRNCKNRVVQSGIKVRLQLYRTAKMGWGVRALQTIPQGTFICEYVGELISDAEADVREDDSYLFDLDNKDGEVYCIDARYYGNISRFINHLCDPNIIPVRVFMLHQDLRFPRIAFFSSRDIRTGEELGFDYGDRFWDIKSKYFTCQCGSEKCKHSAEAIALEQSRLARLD
#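 Methyltransferase reactions run at room temperature for 2 h (20 nM enzyme, 500 nM biotin-H3K9 peptide, 20 uM SAM) after a 15 min compound preincubation; product detected by AlphaScreen beads and anti-H3K9me1 antibody.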
# BAZ2B block – qHTS Assay for Inhibitors of BAZ2B; Potency, µM (top dose mostly 114 µM), inactives show at the highest dose activity change, negative = inhibition, usual class: inhibitors; 360,000 tested, 4.4% active; AlphaScreen BAZ2B-H3K14Ac peptide displacement; Bromodomain adjacent to zinc finger domain protein 2B (Homo sapiens), Q9UIF8; also: % is scaled to controls: 0 for no effect and ±100 for the full control effect; nearly all actives have a fitted effect of over 60% in size
#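 In this displacement format the biotinylated H3(5-23) peptide acetylated at Lys14 serves as ligand at 50 nM, with BAZ2B at 50 nM in PBS pH 7.4 containing 0.01% Tween-20. Donor and acceptor beads are 10 ug/mL final.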
# 12-LOX inh – Primary qHTS assay for inhibitors of human arachidonate 12S-lipoxygenase (ALOX12): Round 2 | purified 12hLO, xylenol orange hydroperoxide absorbance | Potency, µM (series often up to 108 µM), inactives show top-dose activity change, negative = inhibition, actives largely listed as inhibitors | 580,000 tested, 1.1% active; also: % is scaled to controls: 0 for no effect and ±100 for the full control effect
#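 Hydroperoxide product was detected by ferrous iron/xylenol orange as the 573 to 405 nm absorbance ratio. Arachidonic acid at 40 uM (final) was turned over for 30 min at room temperature by 150 nM human 12hLO, pH 7.0 Hepes buffer, after 15 min compound preincubation.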
# HP1b chromo inh – HTS for Inhibitors of HP1-beta Chromodomain Interactions with Methylated Histone Tails; Potency, µM (highest dose often 114 µM), for inactives: at the highest dose activity change, negative = inhibition, usual class: inhibitors; AID 540317, 2011; 390,000 tested, 0.56% active; AlphaScreen HP1-beta / biotin-H3K9me3 peptide binding; also: nearly all actives have a fitted effect of over 70% in size
# Target sequence (P83916 whole entry, looked up): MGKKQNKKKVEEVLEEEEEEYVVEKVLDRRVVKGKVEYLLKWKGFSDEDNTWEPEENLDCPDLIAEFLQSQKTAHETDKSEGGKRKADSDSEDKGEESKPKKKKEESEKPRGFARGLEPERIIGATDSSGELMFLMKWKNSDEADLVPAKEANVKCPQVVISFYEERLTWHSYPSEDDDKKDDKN
#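 HP1-beta protein (50 nM final) preincubated 30 min at room temperature with biotinylated H3(1-18)K9me3 peptide (50 nM) in PBS pH 7.4, 0.01% Tween-20, then compound added for 30 min. AlphaScreen streptavidin donor/nickel chelate acceptor beads (10 ug/mL final), 30 min dark, luminescence read.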
# * hit, by the source's call; ? = inconclusive; · = no result shown; [ ] = dose if it differs, or a comment. Calls follow the shape of the dose curve; as a rule, active = well fitted curve in the direction sought with a large enough effect; inconclusive = small, poorly fitted or top-dose-only effect, or another doubt; inactive = no such curve, though single readings can be large; an effect the other way counts as inactive or inconclusive. Potency is read from the fitted curve at half-maximal effect.
SMILES,PLK1 PBD block,JMJD2A Tudor inh,G9a block,BAZ2B block,12-LOX inh,HP1b chromo inh
O=C(Nc1ccc2oc(=O)ccc2c1)c1cc2ccccc2o1,-2%,-1%,6%[59 µM],-4%,421%,20%
COc1cc(C(=O)N2CCC(N3CCCCC3)CC2)cc(OC)c1C,·,·,·,·,8%,·
Cc1cccc(NCc2nc(SCC(=O)Nc3ccccc3)n[nH]2)c1,-16%,-19%,1%[0.501 µM],-2%,141%,21%
O=C(Cn1nnc(-c2ccc(Cl)cc2)n1)NCc1ccc(F)cc1,·,-10%,8%[59 µM],-16%,-16%,16%
CCCOc1ccc(NC(=O)C2(C)CC2(Cl)Cl)cc1OCCC (stereo unspecified),·,·,·,·,7%,·
CCc1nc(N2CCN(C(=O)c3ccccc3)CC2)c(C#N)c2c1COC(C)(C)C2,24µM*,23%[11.4 µM],-10%,-5%,-1%,11%
CC(=O)c1ccccc1NS(=O)(=O)c1ccccc1Cl,-8%,-11%,·,-4%,0%,18%
CC(C)c1ccc(NC(=O)c2ccc(Br)o2)cc1,-13%,-1%[11.4 µM],-17%[59 µM],6%,0%,2%
CC(=O)c1ccc(S(=O)(=O)Nc2ccc(N3CCOCC3)cc2)cc1,?,-27%,28µM*,-32%,?,-19%
CCN(CC)S(=O)(=O)c1cccc(NC(=O)CN(C)Cc2cccc(OC)c2)c1,-7%,1.6µM*,-115%[12.7 µM],50µM*,?,22µM*
Cc1cccc(NC(=O)CCC(=O)N/N=C/c2ccco2)c1C,-3%,-1%,-8%[59 µM],5%,8%,43%
COc1ccc(NC(=O)c2cc([N+](=O)[O-])ccc2NC(=O)CNCc2ccccn2)c(OC)c1,?,79µM*,28µM*,?,5%,-1%
Cc1nnc(SCC(=O)Nc2ccccc2NC(=O)CSc2nnc(C)s2)s1,-5%,-2%,-1%[59 µM],-4%,90%,7%
N#C/C(=C\c1cccc(Cl)c1)C(=O)c1ccccc1,0.84µM*,-19%,40µM*,-6%,?,12%
CN(c1nnc(N)s1)C1CCCCC1,-13%,-1%,40µM*,-1%,18%[57.4 µM],41%
NC(=O)c1cccnc1Oc1ccc(Cl)cc1,-1%,-11%,·,-20%,0%,13%
COCCN1C(=O)C(O)=C(C(C)=O)C1c1ccc(OC)c(OC)c1 (stereo unspecified),-5%,16µM*,45µM*,?,?,11%
CC(=O)NC1(C)CCN(Cc2ccc(-c3cccc(F)c3)cc2)C1 (stereo unspecified),·,·,·,·,50µM*,·
COc1cccc(NC(=O)Cn2c(N3CCc4ccccc4C3)nc(C)cc2=O)c1,·,·,·,·,28µM*,·
Cc1ccc(S(=O)(=O)N2CCN(C(=O)C(F)(F)F)C2c2ccc(N(C)C)cc2)cc1 (stereo unspecified),-5%,-1%,19%,-4%,-13%,7%
COc1cccc(NC(=O)CN(C)CC(=O)NCc2ccco2)c1,-15%,-10%,12%[12.7 µM],7%,-16%,24%
CCCCc1c(O)nc(SCC(=O)NCC2CCCO2)[nH]c1=O (stereo unspecified),-7%,11%,23%[59 µM],·,11%,39%
COc1ccc(NC(=O)c2nc3ccccc3nc2N2CCCCC2)cc1OC,·,·,·,·,-1%,·
COc1ccc([C@@H]2CC=C(C(=O)O)[C@H](c3ccc(Br)cc3)N2S(=O)(=O)c2ccccc2C)cc1,-27%,-33%,·,·,?,20%
Cc1ccc(-c2nn(-c3ccccc3)cc2C=C2SC(=S)N(CCS(=O)(=O)O)C2=O)cc1,11µM*,·,·,·,?,·
SMILES,PLK1 PBD block,JMJD2A Tudor inh,G9a block,BAZ2B block,12-LOX inh,HP1b chromo inh
O=C1NC[C@H](CCCCN2CCN(CCc3ccc(O)cc3)C(=O)C2=O)N(CCc2ccc(O)cc2)C1=O,-9%,·,·,·,?,·
CCn1c(C)cc(/C=C2/SC(=S)N(CC(=O)O)C2=O)c1C,5%,-31%,50µM*,-32%,?,1%
CCOCCCNC(=O)C1CCN(S(=O)(=O)N2CCCC2)CC1,-12%,-16%,38%,5%,32%,67%
O=c1oc2c3c4c(cc2s1)CCCN4CCC3,27µM*,18µM*,7.9µM*,56µM*,18µM*,?
N#Cc1c(SCC(=O)Nc2nc3ccc(Br)cc3s2)sc2c(O)cc(=O)[nH]c12,?,25µM*,40µM*,20µM*,16µM*,22µM*
Cc1ccc2oc(C(=O)N(Cc3ccc(N(C)C)cc3)C3CCS(=O)(=O)C3)c(C)c2c1 (stereo unspecified),-2%,20µM*,25µM*,11µM*,3%,?
O=C(c1ccco1)N1CCC(n2cc(-c3nc(-c4ccccc4)no3)nn2)CC1,·,·,·,·,-8%,·
CC(=O)c1c(COC(=O)c2ccncc2)nc2ccccc2[n+]1[O-],-2%,-2%,1µM*,40µM*,-7%,10%
CC(=O)Nc1cccc(-c2csc(Nc3ncccn3)n2)c1,·,·,16µM*,-12%,2%,·
Cc1cc(NN)nc(NS(=O)(=O)c2ccccc2)n1,-12%,?,32µM*,14%,?,8%
Fc1ccccc1N1CCN(CCCc2ccccc2)CC1,-6%,22µM*,35µM*,?,-23%,?
COC(=O)c1ccc(COC(=O)Cc2coc3cc4c(cc23)CCC4)o1,·,·,·,·,0%,·
CCCN1CCC(=NNc2ccc(C(=O)O)cc2)CC1,-16%,-24%,7.9µM*,?,-15%,23%
O=C(N/N=C/c1ccccc1C(=O)O)c1cccc(S(=O)(=O)Nc2cc(Cl)ccc2Cl)c1,-17%,-11%,-2%[59 µM],-12%,-30%,4%
CCN1CCN(C(c2cccc(OC)c2OC)c2nnnn2Cc2ccco2)CC1 (stereo unspecified),27µM*,?,-50%[12.7 µM],-29%,-15%,3%
Cc1ccc(NC(=O)C2CCCN2S(=O)(=O)c2ccc3nc(-c4ccccc4)[nH]c3c2)cc1C (stereo unspecified),·,-32%,-34%[59 µM],79µM*,-24%,19%
COc1ccc2c(c1)C(C1=C(O)CC(C)(C)CC1=O)C1=C(CC(C)(C)CC1=O)O2 (stereo unspecified),-8%,-9%,2%[59 µM],2%,-1%,26%
COc1ccc(/C=C/C(=O)N(C)C2(C)CCS(=O)(=O)C2)cc1 (stereo unspecified),4%,-14%,7%,10%,-8%,32%
